Bioassay records: PubChem BioAssay, National Center for Advancing Translational Sciences (NCATS)
Most compounds without a hit are left out; they make up all but 2.4% or so of the library.
D2 antag: antagonizes the human D2 dopamine receptor; P14416; HEK293 TREx D2 cells, calcium flux, dopamine EC80; inhibition, % at 10 µM; 340,000 tested, 2% active; AID 485344; in the data active means inhibition above about 30%; inactive means below that, where a call was filed; further: 0% is about no effect
Target sequence (P14416 whole entry, looked up): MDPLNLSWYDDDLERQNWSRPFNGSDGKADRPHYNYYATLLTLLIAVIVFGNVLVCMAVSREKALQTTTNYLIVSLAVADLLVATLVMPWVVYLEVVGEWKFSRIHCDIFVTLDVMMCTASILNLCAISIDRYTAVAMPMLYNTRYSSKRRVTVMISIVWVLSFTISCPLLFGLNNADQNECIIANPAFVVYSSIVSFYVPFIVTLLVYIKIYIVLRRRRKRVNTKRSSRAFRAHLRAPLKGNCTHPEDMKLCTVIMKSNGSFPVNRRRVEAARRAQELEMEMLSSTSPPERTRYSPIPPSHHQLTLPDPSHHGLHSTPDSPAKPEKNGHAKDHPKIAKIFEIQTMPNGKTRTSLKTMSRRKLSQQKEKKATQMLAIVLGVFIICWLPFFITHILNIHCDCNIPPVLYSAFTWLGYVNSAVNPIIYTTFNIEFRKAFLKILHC
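Antagonism is scored as inhibition of an EC80 dopamine-evoked calcium signal in a force-coupled, tetracycline-inducible HEK293 T-REx D2 line, with compound present 180 s before agonist.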
D2 ag-1: activates the human D2 dopamine receptor; P14416; HEK293 T-REx D2 cells, calcium flux agonist mode; activation, % at 2 µM; 340,000 tested, 0.53% active; AID 485358;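 active means activation over 3 SD above normal in the single-dose calcium agonist read, cut at about 30% in these data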; further: 0% is about no effect
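In this primary screen, compounds producing a positive calcium signal within 180 s of addition to tetracycline-induced, force-coupled HEK293 Trex D2 cells are flagged; cells are dye-loaded with a no-wash calcium kit beforehand.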
D2 PAM-1: human D2 receptor positive allosteric modulation; P14416; DiscoveRx D2 beta-arrestin cells, luminescence, 90 min; 100% = 57 uM dopamine signal; potentiation, % (concentration not given with the values); 360,000 tested, 0.23% active; in the data active means potentiation above about 50%
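PathHunter beta-arrestin assay in DiscoveRx D2 cells. Compounds were added with an EC20 of dopamine (50 nM final) for 90 min at 37 deg C. Luminescence was read 1 h after detection reagent, with 57 uM dopamine as the EC100 control.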
D2 PAM-2: positively modulates the human D2 dopamine receptor allosterically; P14416; HEK293 T-REx D2, calcium flux, EC20 dopamine potentiation; potentiation, % at 10 µM; 340,000 tested, 0.34% active; AID 485347;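 active means potentiation over 3 SD above the plate norm, cut at about 30% in these data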; further: 0% is about no effect
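Potentiation of an EC20 dopamine calcium response is measured in a force-coupled, tetracycline-inducible Hek293 Trex D2 line. Compound-only kinetic reads over 180 s flag agonists before dopamine addition.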
D2 ag-2: human D2 receptor agonism in beta-arrestin assay. P14416. DiscoveRx PathHunter D2 beta-arrestin, luminescence, 90 min; 100% = 57 uM dopamine signal. activation, % (test concentration not listed). 360,000 tested, 0.084% active. AID 624465; in the data active means activation above about 40%
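Agonist mode: compounds alone added to overnight-plated D2 PathHunter cells for 90 min at 37 C, with 57 uM final dopamine (EC100) defining full response. Beta-arrestin recruitment detected by chemiluminescent reagent, read after 1 h at ambient temperature.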
Numbers without * were called inactive.

Results for CCOc1ccc(-n2c(SC(C)C(=O)OC)nc3c([nH]c4ccccc43)c2=O)cc1 (stereo unspecified) ?
D2 ag-1: -6; D2 PAM-2: 15

How did CCOc1ccccc1N1CCN(Cc2ccc(OC)c(OC)c2)CC1 do in these assays?
D2 antag: 94*; D2 ag-1: -2; D2 PAM-1: 1; D2 PAM-2: -27; D2 ag-2: -1

Results for O=S(=O)(c1ccc(NC(=S)N/N=C/c2ccc(Oc3ccccc3)cc2)cc1)N1CCOCC1 ?
D2 antag: 8; D2 ag-1: 1; D2 PAM-1: -5; D2 PAM-2: -12; D2 ag-2: 4

What do the screens show for `O=[N+]([O-])c1ccccc1S(=O)(=O)N(CC(O)CN1CCCCC1)c1ccccc1` (stereo unspecified)?
D2 antag: 8; D2 ag-1: 0; D2 PAM-1: -8; D2 PAM-2: -8; D2 ag-2: -4

How did Cc1c(C(=O)N(C)C)sc2c1c(=O)n(-c1ccc(Cl)c(Cl)c1)c(=O)n2CC(=O)Nc1ccc(Br)cc1F do in these assays?
D2 ag-1: 1

Results for COc1ccc(-c2cc(=O)c3cc(C)ccc3[nH]2)cc1 ?
D2 antag: 14; D2 ag-1: 0; D2 PAM-1: -21; D2 PAM-2: -9; D2 ag-2: -4

What do the screens show for `Cc1cccc(C)c1N1C(=O)CC(N(O)c2ccccc2)C1=O` (stereo unspecified)?
D2 antag: -19; D2 ag-1: -1; D2 PAM-1: 51*; D2 PAM-2: -5; D2 ag-2: 7

What do the screens show for `O=C(COC(=O)c1cc(-c2ccccc2)nc2ccccc12)c1ccc(Br)cc1`?
D2 PAM-2: -1

What do the screens show for `CCCCn1c(N)c(N(CC(C)C)C(=O)c2cccc(OCc3ccccc3)c2)c(=O)[nH]c1=O`?
D2 antag: -30; D2 ag-1: 0; D2 PAM-1: 2; D2 PAM-2: 30*; D2 ag-2: -1

Results for CC(OCC(O)CN(C)CCOc1ccccc1)c1ccc(Cl)cc1 (stereo unspecified) ?
D2 antag: 26; D2 ag-1: 32*; D2 PAM-1: 17; D2 PAM-2: -23; D2 ag-2: 6

What do the screens show for `O=C(c1ccc(F)cc1)C1CCN(Cc2ccccc2F)CC1`?
D2 PAM-1: -20; D2 ag-2: -7

Results for Cc1cc(C)c2c(=O)n(CC(=O)NCCCN3CCOCC3)sc2n1 ?
D2 antag: 3; D2 ag-1: 0; D2 PAM-1: -5; D2 PAM-2: -4; D2 ag-2: 3

Results for Cc1sc2ncnc(NCC(c3ccco3)N3CCCC3)c2c1C (stereo unspecified) ?
D2 antag: 32*; D2 ag-1: -2; D2 PAM-1: -26; D2 PAM-2: -8; D2 ag-2: -4

What do the screens show for `CC(COc1ccccc1)N1CCC(CO)(CCc2ccccc2)CC1` (stereo unspecified)?
D2 antag: 52*; D2 ag-1: 17; D2 PAM-1: -15; D2 PAM-2: -17; D2 ag-2: -1

How did CCOc1ccc(CNC(=O)Nc2ccc3c(c2)N(C)C(=O)c2ccccc2S3)cc1 do in these assays?
D2 ag-1: -1; D2 PAM-2: -8

What do the screens show for `CCc1c(C)sc(NC(=S)N2CC(C)OC(C)C2)c1C(=O)OC` (stereo unspecified)?
D2 antag: -4; D2 ag-1: 0; D2 PAM-1: 68*; D2 PAM-2: -1; D2 ag-2: 2

What do the screens show for `CC(C)(C)OC(=O)N1CCN(C(=O)c2[nH]cnc2C(=O)Nc2ccc(Cl)cc2)CC1`?
D2 PAM-1: -24; D2 ag-2: -1

Results for CC(O)C1CCC2C3CCC4CC(O)CCC4(C)C3C(=O)CC12C (stereo unspecified) ?
D2 PAM-1: -20; D2 ag-2: -3

How did O=C(Nc1cccs1)Nc1ccccc1Cl do in these assays?
D2 antag: -1; D2 ag-1: 0; D2 PAM-1: -6; D2 PAM-2: -5; D2 ag-2: -1

How did O=C(Oc1ccccc1C(=O)N1CCOCC1)c1cccc(Br)c1 do in these assays?
D2 antag: 47*; D2 ag-1: 0; D2 PAM-1: -12; D2 PAM-2: 3; D2 ag-2: 0

How did COc1ccc(NC(=O)c2nn(C)c3c2CS(=O)(=O)c2ccccc2-3)cc1 do in these assays?
D2 antag: -6; D2 ag-1: 1; D2 PAM-1: -15; D2 PAM-2: 37*; D2 ag-2: 0

What do the screens show for `COC(=O)c1cc2c(=O)c3ccccc3oc2nc1C`?
D2 antag: 0; D2 ag-1: 0; D2 PAM-1: -6; D2 PAM-2: 12; D2 ag-2: -2

Results for COc1ccc(Cn2c(=O)[nH]c3cc(C(=O)NC4CCN(Cc5ccccc5)CC4)ccc32)cc1 ?
D2 antag: 75*; D2 ag-1: 0; D2 PAM-1: -24; D2 PAM-2: -24; D2 ag-2: 2

Results for O=C(COC(=O)c1ccc(Cl)c(S(=O)(=O)N2CCCCC2)c1)NCC1CCCCC1 ?
D2 antag: 44*; D2 ag-1: -1; D2 PAM-1: -2; D2 PAM-2: -7; D2 ag-2: -1

Results for c1ccc(-c2cc3n(c2)CCc2ccccc2-3)cc1 ?
D2 antag: 33*; D2 ag-1: 1; D2 PAM-1: 5; D2 PAM-2: -4; D2 ag-2: 1

Results for COC(=O)COc1ccc2oc(-c3ccc(OC)cc3)cc(=O)c2c1 ?
D2 ag-1: 0; D2 PAM-2: -10

Results for Cc1cc(Br)ccc1NC(=O)CNC(=O)COc1ccccc1C ?
D2 antag: 32*; D2 ag-1: 0; D2 PAM-1: -13; D2 PAM-2: -14; D2 ag-2: -5

What do the screens show for `CC(=O)Nc1sc2c(c1-c1nc3ccccc3s1)CCN(C(C)C)C2`?
D2 antag: -7; D2 ag-1: 47*; D2 PAM-1: -18; D2 PAM-2: -2; D2 ag-2: -6

How did O=C(NCCCc1nc2ccccc2n1Cc1ccccc1Cl)C1CCCCC1 do in these assays?
D2 ag-1: 1; D2 PAM-2: 0

How did Cc1ccc(S(=O)(=O)N2CCC(C(=O)NCCc3ccccn3)CC2)cc1 do in these assays?
D2 antag: 43*; D2 ag-1: 3; D2 PAM-1: -20; D2 PAM-2: -3; D2 ag-2: -3

What do the screens show for `CC(=O)Oc1ccc(-c2ccc(C(=O)OCC(=O)N(C)CC(=O)Nc3ccccc3Cl)cc2)cc1`?
D2 PAM-1: -7; D2 ag-2: 1
